# Source: PubChem BioAssay AID1851 (National Center for Advancing Translational Sciences (NCATS), 2009)
# Several values for one entry are separate records, joined by “and”; a condition that tells them apart may be missing. Equal entries are not always repeated. Among all 16,000 compounds or so, about 4,000 (25%) were called active. Not shown: some 26% with an inconclusive outcome. Calls come from the whole dose curve; as a rule, active = well fitted curve in the direction sought with a large enough effect; inconclusive = small, poorly fitted or top-dose-only effect, or effect the other way; inactive = no such curve, though single readings can be large or run the other way. A selection follows.
# Biological target: Cytochrome P450 2C9 (Homo sapiens) (UniProt P11712)
# Sequence (P11712 whole entry, looked up): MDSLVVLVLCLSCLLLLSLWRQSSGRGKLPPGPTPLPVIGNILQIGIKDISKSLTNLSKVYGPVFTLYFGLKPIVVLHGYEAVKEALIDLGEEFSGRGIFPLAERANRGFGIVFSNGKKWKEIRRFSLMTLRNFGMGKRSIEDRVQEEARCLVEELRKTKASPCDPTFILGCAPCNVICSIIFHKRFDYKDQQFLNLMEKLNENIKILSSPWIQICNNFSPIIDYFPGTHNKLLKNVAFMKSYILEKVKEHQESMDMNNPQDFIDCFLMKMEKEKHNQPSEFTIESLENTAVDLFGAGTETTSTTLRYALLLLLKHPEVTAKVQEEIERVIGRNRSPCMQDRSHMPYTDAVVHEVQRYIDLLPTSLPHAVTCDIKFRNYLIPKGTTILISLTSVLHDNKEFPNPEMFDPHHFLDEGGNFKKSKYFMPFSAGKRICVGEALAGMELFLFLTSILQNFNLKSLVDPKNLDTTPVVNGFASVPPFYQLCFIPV
# Assay: Cytochrome panel assay with activity outcomes
# Conditions: recombinant CYP, pro-luciferin dealkylation, luminescence, p450-cyp2c9; series mostly up to 57.1 µM
# % is set by controls: 0 for no effect and ±100 for the full control effect.
Compound,AC50,"activity, negative = inhibition"
CCCc1cc(=O)[nH]c(SCc2cc(Cl)ccc2OC(F)F)n1,2.82 µM (active),–
CCOC(=O)c1sc(=N)n(-c2ccc(OC)cc2)c1C,3.16 µM (active),–
O=C1OC2CC3CC1CC(O)(C3)C2 (stereo not given),inactive,–
CCC(Sc1ncccc1C(=O)O)C(=O)N1CCOCC1 (stereo not given),inactive,–
CCOC(=O)c1ccc(Nc2nc(-c3cccnc3)nc3ccccc23)cc1,5.01 µM (active),–
CCOC(=O)c1ccc(NC(=O)COc2ccccc2OC)cc1,17.8 µM (active),–
CC(C)NC[C@H](O)c1cc(O)cc(O)c1,inactive,–
COCc1nc2c([nH]1)c(=O)n(C)c(=O)n2CC(C)C,inactive,–
Cc1nn(CC(=O)NCc2ccccc2)c(C)c1[N+](=O)[O-],inactive,–
CC(C)C(=O)Nc1ccc(NC(=O)c2cccnc2)cn1,inactive,–
Cc1nc2c(n1C1CCCCC1)C(=O)c1ccccc1C2=O,15.8 µM (active),–
CN(C)CCCN=c1c2ccccc2n(C)c2[nH]c(=O)n(C)c(=O)c12,–,-3.97% [at 11.4 µM] (inactive)
CC[N+](CC)(CC(=O)Nc1c(C)cccc1C)Cc1ccccc1,inactive,–
CN(C)c1cc(-c2cccc(NS(C)(=O)=O)c2)ncn1,–,16.1% [at 2.29 µM] (inactive)
COc1ccc(-c2ccc(N)[n+](CCCC(=O)O)n2)cc1,inactive,–
c1cc(CN2CCCCC2)cc(OCCCNc2nc3ccccc3s2)c1,inactive,–
COc1ncc2nc(-c3ccccc3)c(=O)n(C)c2n1,inactive,–
CCOC(=O)N1CCN(C(=O)C(CC)n2nc(C)c3sc4ccccc4c3c2=O)CC1 (stereo not given),3.16 µM (active),–
CC(CO)Nc1nc(SCc2ccccc2)nc2sc3c(c12)CCC3 (stereo not given),4.47 µM (active),–
O=C(CN1CCN(Cc2ccccc2)CC1)c1ccc(Br)cc1,inactive,–
O=c1c(-c2ccc(Cl)cc2)nc2cnc(N3CCOCC3)nc2n1CCc1ccccc1,inactive,–
CCCCN(C(=S)Nc1ccccc1)C1CCS(=O)(=O)C1 (stereo not given),inactive,–
CCC/C=C(\CCC)C(NS(=O)(=O)c1ccc(Cl)cc1)c1ccc(C(=O)OC)cc1 (stereo not given),3.16 µM (active),–

Compound,AC50,"activity, negative = inhibition"
Brc1ccc(-c2nnc(-c3ccccc3)c(N3CCSCC3)n2)cc1,10 µM (active),–
COc1ccc(NC(=S)N(CCc2nc3cc(C)c(C)cc3[nH]2)Cc2cccnc2)cc1,7.94 µM (active),–
CCS(=O)(=O)c1ccc2oc(Nc3cc(C)cc(C)c3)nc2c1,8.91 µM (active),–
O=C(N/N=C/C=C/c1ccc([N+](=O)[O-])cc1)c1cccs1,inactive,–
CC(Oc1ccc(Cl)cc1)C(=O)/C=C/N(C)C (stereo not given),12.6 µM (active),–
CC(=O)NCCNc1cc(-c2ccccc2C)ncn1,–,5.2% [at 2.29 µM] (inactive)
Cc1cc(C)nc(NN2C(=O)/C(=C/c3ccccc3)SC2=S)n1,inactive,–
O=C(NCCCN1CCN(Cc2ccccc2)CC1)C1CCN(S(=O)(=O)N2CCCC2)CC1,inactive,–
Nc1ccc(Nc2ccccc2)cc1,8.91 µM (active),–
CCOC(=O)/C(C#N)=C1/SC(CC)C(=O)N1c1ccc(Br)cc1 (stereo not given),12.6 µM (active),–
CC(C)C(=O)N[C@H]1CCCN1C(=O)/C=C\c1ccccc1,–,-2.39% [at 11.4 µM] (inactive)
CCCc1cc2c(n1Cc1ccc(OC)cc1)C(C)C1CN(C(=O)c3ccccc3)C(C)(C(=O)OC)C21 (stereo not given),12.6 µM (active),–
NCCNS(=O)(=O)c1cccc2cnccc12,inactive,–
CCCCCn1c(CN2CCCCC2C)nc2c1c(=O)n(C)c(=O)n2C (stereo not given),15.8 µM (active),–
Nc1ccccc1CCCC(=O)O,–,1.29% [at 11.4 µM] (inactive)
O=C(O)c1ccc(Nc2ccnc3cc(Cl)ccc23)cc1O,–,-1.26% [at 11.4 µM] (inactive)
Clc1ccc(-c2nnc(-c3cccc4ccccc34)o2)cc1Cl,–,24% [at 11.4 µM] (inactive)
CC1=C/C(=N/O)C([C@H]2C=C(C)CC(C)(C)[C@@H]2O)C(C)(C)C1 (stereo not given in full),2.51 µM (active),–
CCCCNc1ccc(C(=O)OCCOCCOCCOCCOCCOCCOCCOCCOCCOC)cc1,–,-19.2% [at 25.6 µM] (inactive)
Clc1ccc([C@H](Cn2ccnc2)OCc2csc3c(Cl)cccc23)c(Cl)c1,0.316 µM (active),–
O=S(=O)(O)C1CCNCC1,inactive,–
CC(C)(C)n1nc2c(c1NC(=O)c1ccc(S(=O)(=O)N3CCCCC3)cc1)CS(=O)C2 (stereo not given),inactive,–
CCOc1ccc(N2CC(C(=O)NCc3cccc(C)c3)CC2=O)cc1 (stereo not given),12.6 µM (active),–

Compound,AC50,"activity, negative = inhibition"
CN1CCN(c2ncc3nc(-c4ccccc4)c(=O)n(CCc4ccccc4)c3n2)CC1,3.16 µM (active),–
O=C(Nc1cccc(-c2cn3cccnc3n2)c1)c1ccco1,12.6 µM (active),–
Cc1ccc(C(C(=O)NCc2ccco2)N(C(=O)CNC(=O)c2cccs2)c2ccc(C)cc2C)cc1 (stereo not given),0.447 µM (active),–
Cc1ccc(C(=O)C(OC(=O)CNS(=O)(=O)c2ccccc2)c2ccccc2)cc1 (stereo not given),7.08 µM (active),–
CC(=O)c1cc(NC(=O)c2ccccc2)c(=O)oc1/C=C/N(C)C,inactive,–
CCCOc1ccc(N2C(=O)CC(S/C(N)=N/N=C(\C)c3cccs3)C2=O)cc1 (stereo not given),4.47 µM (active),–
CCN(c1ccccc1)S(=O)(=O)c1ccc(NC(=S)NC(=O)c2cccs2)cc1,1 µM (active),–
O=C(NNC(=O)c1cc(-c2ccc(Cl)c(Cl)c2)nc2ccccc12)Nc1ccccc1,4.47 µM (active),–
CCC/C=C(\CCC)C(NC(=O)OCC(C)C)c1ccc(C(=O)OC)cc1 (stereo not given),3.98 µM (active),–
Cc1cn([C@H]2C[C@H](O)[C@@H](COC(N)=O)O2)c(=O)[nH]c1=O,–,18.3% [at 11.4 µM] (inactive)
FC(F)(F)c1ccccc1-c1ccc2ncnc(NC3CC3)c2c1,–,-6.68% [at 2.29 µM] (inactive)
CC(C)(CS)C(=O)N1CCC[C@H]1C(=O)O,inactive,–
O=[N+]([O-])c1cccc2c[nH]nc12,inactive,–
O=c1c(-c2cccc(Cl)c2)nc2cncnc2n1Cc1ccccc1Cl,3.98 µM (active),–
CO[C@H]1COC(=O)C/C=C\[C@@H](C)[C@H](OC)COC(=O)[C@H]2CCCN2C(=O)C/C=C\[C@@H]1C,–,12.3% [at 11.4 µM] (inactive)
CCCC[C@]1(C2CCCC2)Cc2cc(OCC(=O)O)c(Cl)c(Cl)c2C1=O,2.51 µM (active),–
O=C(O)c1ccc(SSc2ccc(C(=O)O)cn2)nc1,1.58 µM (active),–
O=C(NCCNC[C@@H](O)COc1ccc(O)cc1)N1CCOCC1,inactive,–
O=C(O)c1ccc2c(c1)C(=O)N(C(Cc1ccc(O)cc1)C(=O)O)C2=O (stereo not given),inactive,–
N#Cc1cccc(NC(=O)N2CC[C@@]3(CCCN(C(=O)c4ccco4)C3)C2)c1,inactive,–
Cc1ccc(-n2c(-c3cc(C)n(C)n3)n[nH]c2=S)cc1,inactive,–
COc1ccc(C2/C(=C(/O)c3ccccc3)C(=O)C(=O)N2CC(C)O)c(OC)c1 (stereo not given),inactive,–
CS(=O)(=O)Nc1cccc(-c2nc(N3CCNCC3)c3ccccc3n2)c1,–,-1.92% [at 2.29 µM] (inactive)

Compound,AC50,"activity, negative = inhibition"
NCCNC(=O)c1ccc(Cl)cc1,inactive,–
Cc1[nH]n(C(C)(C)C)c(=O)c1Sc1ccccc1,7.08 µM (active),–
Cc1ccc(S(=O)(=O)N2CCC(C(=O)O)(c3ccccc3)CC2)cc1,–,-9.94% [at 11.4 µM] (inactive)
Cc1ccc(OCCCC(=O)Nc2ccccc2C(F)(F)F)cc1,7.94 µM (active),–
CCCCOC(=O)Nc1ccccc1C(=O)OC,inactive,–
COc1ccc(N2CCN(C(=S)Nc3cc(C)cc(C)c3)CC2)cc1,inactive,–
O=C(NC1CCCCC1)C(c1cccs1)N(C(=O)C(F)(F)F)c1ccccc1 (stereo not given),1.58 µM (active),–
CCCCOC(=O)c1ccc(O)cc1,inactive,–
CC(C)c1ccc(/C=N/NC(=O)CN(c2cccc(Cl)c2Cl)S(C)(=O)=O)cc1,8.91 µM (active),–
O=S(=O)(N/N=C\c1cccn1-c1ccccc1)c1ccc2ccccc2c1,inactive,–
CC(C)(C)N1C(=O)[C@H]2[C@@H]3[C@H](O)[C@H](O)CC(=O)[C@H]3CC[C@H]2C1=O,–,6.8% [at 11.4 µM] (inactive) and 2.7% [at 11.4 µM] (inactive)
Cc1cc2c(nc1C)CCCN2CC(O)CN1CCCc2nc(C)c(C)cc21,–,-10.8% [at 11.4 µM] (inactive)
FC(F)(F)c1cccc(-c2nc3nc(Cl)c(Cl)nc3[nH]2)c1,3.98 µM (active),–
O=c1oc2cc(Oc3ccc(C(F)(F)F)cc3[N+](=O)[O-])ccc2c2c1CCCC2,12.6 µM (active),–
CC1(c2ccccc2)NC(=O)N(CC(=O)NCCC2=CCCCC2)C1=O (stereo not given),25.1 µM (active),–
N[C@@H](Cc1cccc([N+](=O)[O-])c1)C(=O)O,–,16.8% [at 11.4 µM] (inactive)
COc1ccc2cc3cc(C(=O)NCc4ccccn4)oc3nc2c1,inactive,–
O=C(CNC(=O)c1ccco1)OCc1c(F)cccc1Cl,inactive,–
CC(=O)N1CCC[C@@]2(CCN(c3ccccc3)C2)C1,inactive,–
Cc1nn(C)c(Cl)c1NC(=O)OCc1ccc(F)cc1,inactive,–
CCn1c(=O)[nH]c2cc(Cl)c(Cl)cc21,inactive,–
